Hit rate of the full screen: of about 330,000 compounds, about 1,000 (0.3%) were called active. About 3% were inconclusive and are not listed. Many of the other results were omitted from the sample, so actives are more common in it than they were. A number with no mark means an inactive call. Calls follow the shape of the dose curve; as a rule, active = well fitted inhibition curve with a large enough effect; inconclusive = small, poorly fitted or top-dose-only effect; inactive = no such curve, though single readings can be large or run the other way; tested in mouse RAW 264.7 cells.
Experiment: qHTS for Inhibitors of Cell Surface uPA Generation; also: nearly all actives have a fitted effect of over 55% in size
Settings: cell surface uPA generation assay; series mostly up to 38.3 µM; activity change, negative = inhibition: at the top concentration
Text: The overall objective of this project is to perform a quantitative high throughput screen (qHTS) to identify novel compounds that inhibit the generation of cell surface urokinase activity. The urokinase plasminogen activator (uPA) is one of the two primary endogenous systems that mediate plasminogen activation into plasmin. Members of this system, including uPA and its receptor (uPAR), are overexpressed in several malignant tumors. This system plays a major role in adhesion, migration, invasion and metastasis of cancer cells. Small molecule inhibitors of the uPA system will serve as probes to understand the molecular mechanisms of the uPA cascade and better understanding the microenvironmental circumstances that facilitate the activation of plasminogen by uPA, and finally may provide novel candidate agents for anticancer drug therapy.
[…] […] Upon inhibition of the uPA activation cascade, the subsequent cell surface uPA activity-dependent translocation of LF into the cytoplasm is inhibited. ATP-Lite is used to measure intracellular ATP concentrations, which remain increased if LF entry into the cytoplasm is inhibited. This validation assay was performed using a small set of validation compounds.
NIH Chemical Genomics Center [NCGC]
NIH Molecular Libraries Probe Centers Network [MLPCN]
Assay Submitter (PI): Thomas Bugge, National Institute of Dental and Craniofacial Research, NIH
Cultured RAW 264.7 were dispensed into 1536-well clear bottom, white walled tissue culture plates at a density of 4000 cells/well and were incubated overnight (12-16 h) at 37 C in a 5% CO2 incubator. Serially diluted compounds in 23 nl DMSO were added to cells. […] Compound and reagent-treated plates were incubated for 24 h at 37 C in a 5% CO2 incubator. Perkin Elmer ATPlitetrade mark 1 step (3 ul) was then added to each well. Luminescence was detected using a Perkin Elmer ViewLuxtrade mark plate reader.
1.Dispensing RAW 264.7 cells into 1536-well, white walled tissue culture plates at a density of 4000 cells/well (4 uL).
2.Incubation at 37 C in a 5% CO2 incubator overnight.
3.Serially diluting compounds (1:5 serial dilution; 0.0024 uM to […] final concentration) in 23 nl DMSO.
5.Incubating the compound and reagent-treated plates for 24 hours at 37 C in a 5% CO2 incubator.
6.Adding ATP-Lite (3 ul).
7.Reading plates by ViewLux with an exposure length of 5 seconds.
For `COc1cc(SC)ccc1C(=O)NCCOc1ccccc1Cl`, the “activity change, negative = inhibition” value was -1.79%.
With `CCCCC(=O)NC(c1ccc(OC)c(OC)c1)c1ccc2cccnc2c1O` (stereo unspecified) the “activity change, negative = inhibition” value was -13.8%.
With `CC1(C)CC(N2CCN(C(c3ccccc3)c3ccccc3)CC2)=CC(=[N+]2CCCCC2)C1` the Potency was 1.12 µM (active).
With `O=C(O)c1ccc(Cn2cnc3c(=S)nc[nH]c32)cc1` the “activity change, negative = inhibition” value was -3.45%.
In the case of `CN(Cc1ccccc1)CC(O)COc1ccc(CNCc2cc3ccccc3s2)cc1` (stereo unspecified), the Potency was 10 µM (active).
In the case of `Cc1ccsc1/C=N/Nc1ccc(Cl)nn1`, the “activity change, negative = inhibition” value was 11.8%.
With `O=c1c2ccccc2ncn1CCc1ccncc1` the “activity change, negative = inhibition” value was -2.13%.
In the case of `COc1cc(/C=N\NC(=O)c2nonc2N)c(OC)cc1Br`, the Potency was 7.94 µM (active).
In the case of `COC(=O)c1ccc(NCc2cc(O)ccc2O)cc1`, the “activity change, negative = inhibition” value was 0.208%.
For `COc1ccc(-c2ccc3c(c2)C2CC3CCN2CCC#N)cc1` (stereo unspecified), the “activity change, negative = inhibition” value was 11.7%.
For `N/C(=N\OC(=O)c1ccc([N+](=O)[O-])cc1)c1ccccn1`, the “activity change, negative = inhibition” value was -27.5%.
With `Oc1ccccc1CN1CCN(C(c2ccccc2)c2ccccc2)CC1` the “activity change, negative = inhibition” value was 7.27%.
In the case of `CN(C(=O)CSc1nncc2ccccc12)C1CCCCC1`, the “activity change, negative = inhibition” value was 3.3%.
In the case of `CC(=O)OC1CCC2(C)C(=CCC3C4CC(=O)N(O)C(=O)C4(C)CCC32)C1` (stereo unspecified), the “activity change, negative = inhibition” value was -4.19%.
For `COc1cccc(/C=C/C(=O)Nc2ccc3c(c2)OCCO3)c1`, the Potency was 2.82 µM (active).
With `O=C(Cc1ccc(Cl)cc1)NC1CCS(=O)(=O)C1` (stereo unspecified) the “activity change, negative = inhibition” value was 0.7%.
With `C=CCN(C(=O)Nc1ccc2c(c1)nc(C)n2C)c1ccccc1` the “activity change, negative = inhibition” value was -18%.
With `NC(CSC1(c2ccccc2)c2ccccc2-c2ccccc21)C(=O)O` (stereo unspecified) the “activity change, negative = inhibition” value was 11.5%.
In the case of `CN(C(=O)c1cccc(NC(=O)Cc2cccc(NC(=O)C3CCCN(C(=O)C4CC4)C3)c2)c1)C1CCC1` (stereo unspecified), the “activity change, negative = inhibition” value was 14.2%.
With `Cc1cc(C)c([N+](=O)[O-])cc1-c1ccc(/C=N/NC(=O)c2nonc2N)o1` the “activity change, negative = inhibition” value was 2.06%.
With `O=C(NCCc1ccccc1)c1cccc(NC(=O)c2ccccc2)c1` the “activity change, negative = inhibition” value was 1.44%.
For `Cc1ccc2nc(-c3ccc(Br)cc3)cn2c1`, the Potency was 2.82 µM (active).
In the case of `CN(C(=O)c1cc2c(=O)n3ccccc3nc2s1)C1CCCCC1`, the “activity change, negative = inhibition” value was -10.8%.
For `Cc1ccccc1-c1ccc(Nc2ccc(C(=O)N3CCOCC3)cc2)nn1`, the “activity change, negative = inhibition” value was -5.32%.
In the case of `COc1ccc(-c2cn3ccc(C)cc3n2)cc1`, the Potency was 1 µM (active).
For `C/C(=N\Nc1ccccc1)c1cccs1`, the “activity change, negative = inhibition” value was -0.263%.
In the case of `CC(CNC(=O)Cn1cnc2c(OCc3ccccc3)ncnc21)c1ccccc1` (stereo unspecified), the “activity change, negative = inhibition” value was 6.59%.
In the case of `Cc1c(/C=N/N2C(=O)C3C4C=CC(C4)C3C2=O)c2ccccc2n1C` (stereo unspecified), the “activity change, negative = inhibition” value was 7.94%.
In the case of `O=C(Cc1ccc([N+](=O)[O-])cc1)NCCc1ccc2c(c1)OCO2`, the “activity change, negative = inhibition” value was 0.328%.
With `COc1ccc(Br)cc1/C=N/Nc1ccc(S(=O)(=O)Nc2ccccc2C(=O)O)cc1[N+](=O)[O-]` the “activity change, negative = inhibition” value was 4.32%.
For `CC(=O)c1cccc(-c2ccc(CN3C(CC(C)C)C(=O)N(Cc4cn(CC5CCCCC5)nn4)CCS3(=O)=O)cc2)c1` (stereo unspecified), the “activity change, negative = inhibition” value was -6.78%.
For `CC(NC(=O)c1ccccc1)C(=O)Nc1ccccc1` (stereo unspecified), the “activity change, negative = inhibition” value was 2.25%.
With `C[C@]12CCC(=O)C=C1C=CC1C2CC[C@@]2(C)C1CC[C@@]21CCC(=O)O1` (stereo partly specified) the “activity change, negative = inhibition” value was 2.58%.
With `Cc1nc2cc(NC(=O)Nc3cccc(F)c3)ccc2n1C` the Potency was 3.98 µM (active).
In the case of `Cc1ccc(C(=O)N2CCN(C(=O)N3CCOCC3)CC2)cc1`, the “activity change, negative = inhibition” value was 1.5%.
With `C/C(=N\Nc1ccc(Cl)nn1)c1ccccc1O` the “activity change, negative = inhibition” value was 0.477%.
In the case of `CC1=CC(=NNS(=O)(=O)c2ccc([N+](=O)[O-])cc2)CC(C)(C)C1`, the “activity change, negative = inhibition” value was -2.04%.
With `O=C(CC(=O)c1cccnc1)c1ccccc1` the “activity change, negative = inhibition” value was -2.47%.
With `COC(=O)Cc1nc2c(N)nc(N)nc2[nH]c1=O` the “activity change, negative = inhibition” value was 5.49%.
For `CC(C)=CCc1ccc(O)c(=O)cc1C(C)C`, the “activity change, negative = inhibition” value was -14.1%.
For `CCCNC(=O)c1onc(CSc2ccc(F)cc2)c1C(=O)NC(C)C`, the “activity change, negative = inhibition” value was 9.02%.
In the case of `CCCOc1ccc(Cn2ccnc2)cc1[N+](=O)[O-]`, the “activity change, negative = inhibition” value was 11.6%.
With `COc1ccc2c(c1)C(=O)CC(c1ccccc1)O2` (stereo unspecified) the “activity change, negative = inhibition” value was -5.17%.
For `O=C(N/N=C/c1cccc(O)c1)c1cc2c(ccc3ccccc32)o1`, the “activity change, negative = inhibition” value was -9.76%.
For `CC(C)(C)c1nnc2sc(SCC(O)=C(C#N)c3nc4ccccc4[nH]3)nn2c1=O`, the “activity change, negative = inhibition” value was -10.3%.
For `CC(C)OC(=O)c1ccc(NCc2cc(O)ccc2O)cc1Cl`, the “activity change, negative = inhibition” value was 4.35%.
With `COc1cc(/C=C/c2ccc(/C=C/c3cc(OC)c(OC)c(OC)c3)cc2)cc(OC)c1OC` the “activity change, negative = inhibition” value was 5.42%.
For `COc1ccc(C2NCCCC2c2ccccc2)cc1` (stereo unspecified), the “activity change, negative = inhibition” value was 6.59%.
With `Cc1onc(-c2c(F)cccc2Cl)c1C(=O)Nc1cccc(S(=O)(=O)N2CCCCC2)c1` the “activity change, negative = inhibition” value was -0.171%.
In the case of `C=CCOC(=O)N1CCC2CC1c1cc(-c3ccc(OC)cc3)ccc12` (stereo unspecified), the “activity change, negative = inhibition” value was 6.22%.
In the case of `Cc1cc(C)c(C=NNc2nc3c([nH]2)c(=O)n(C)c(=O)n3C)c(C)c1`, the “activity change, negative = inhibition” value was 0.257%.
In the case of `CC(=NNC(=S)N1CCCCCC1)c1ccccn1`, the “activity change, negative = inhibition” value was -9.94%.
In the case of `NNc1cccc(C=Cc2ccccc2)cc1=O`, the “activity change, negative = inhibition” value was -2.6%.
In the case of `COc1ccc(S(=O)(=O)N2C[C@H]3CON(C)[C@H]3C[C@H]2c2cccc(Br)c2)cc1`, the “activity change, negative = inhibition” value was -0.931%.
With `Oc1cccc(/C=N/Nc2ccc(Cl)nn2)c1O` the Potency was 2.82 µM (active).
In the case of `CCOc1ccccc1NC(=S)C(=C([O-])c1ccc2c(c1)OCCO2)[n+]1ccc(CC)cc1`, the “activity change, negative = inhibition” value was -8.87%.
In the case of `CCN1CCN(CCNC(=O)c2ccc(/C=C3/Sc4ccccc4N(Cc4cccc(C)c4)C3=O)cc2)CC1`, the Potency was 6.31 µM (active).
For `COc1cccc(CNC(=O)c2nnn(CC(=O)Nc3cc(Cl)ccc3C)c2N)c1`, the “activity change, negative = inhibition” value was -7.07%.
With `COc1ccccc1N1CCN(C(=O)c2ccc(Cl)c(S(=O)(=O)N3CCCC3)c2)CC1` the “activity change, negative = inhibition” value was -0.654%.
For `CCN(CC)CCNC(=O)c1ccc(NC(=O)c2cc(-c3ccncc3)nc3ccccc23)cc1`, the Potency was 10 µM (active).
For `COC(=O)c1cc(OCC(=O)NC2CCCc3ccccc32)cc(C(=O)OC)c1` (stereo unspecified), the “activity change, negative = inhibition” value was 1.62%.
For `CN(C)C(CNC(=O)c1cc2ccccc2o1)c1ccccc1` (stereo unspecified), the “activity change, negative = inhibition” value was 0.0215%.
For `COc1cc(/C=C2\Oc3ccc(C#Cc4ccc(O)cc4)cc3C2=O)cc(OC)c1`, the Potency was 4.47 µM (active).
In the case of `O=C(NN=Cc1ccccc1O)NN=Cc1ccccc1O`, the “activity change, negative = inhibition” value was -13.6%.
With `O=C(NCc1cccc(C(F)(F)F)c1)c1cccc(S(=O)(=O)N2CCN(Cc3ccccc3)CC2)c1` the “activity change, negative = inhibition” value was 1.34%.
For `CC1C(C)N(C(=O)CCl)c2ccccc2N1C(=O)CCl` (stereo unspecified), the “activity change, negative = inhibition” value was -9.43%.
In the case of `C[C@H](NC(=O)[C@@H]1Cc2ccccc2CN1C(=O)OC(C)(C)C)C(=O)NC1CCCC1`, the “activity change, negative = inhibition” value was 4.21%.
With `Nc1ncnc2c1cnn2C1CC(O)C(CO)O1` (stereo unspecified) the “activity change, negative = inhibition” value was 1.67%.
In the case of `C[C@@H](NC(=O)[C@@H]1Cc2ccccc2CN1)C(=O)NC1CCCC1`, the Potency was 7.08 µM (active).
In the case of `Oc1c(CN2CCCC2)cc(COCc2ccccc2)c2cccnc12`, the Potency was 4.47 µM (active).
For `O=c1[nH]c2c(c(=O)n1-c1ccccc1)CCO2`, the “activity change, negative = inhibition” value was 3.17%.
% is scaled to controls: 0 for no effect and ±100 for the full control effect; potency is read from the fitted curve at half-maximal effect.
